Test results taken from PubChem BioAssay (NCATS).
Values joined by “and” are separate entries in the source; they are usually repeats but may differ in a detail not shown here. Equal values may be shown once. Records with an inconclusive call do not appear. Active and inactive are the calls of the source. Calls follow the shape of the dose curve; as a rule, active = well fitted activation curve with a large enough effect; inconclusive = small, poorly fitted or top-dose-only effect; inactive = no such curve, though single readings can be large or run the other way.

target: Cellular tumor antigen p53 (Homo sapiens) (UniProt P04637); experiment: Primary qHTS for small molecule compounds that upregulate eGFP-tagged delta133p53alpha (in N-terminal) cells. (AID 2060322); conditions: NCI-H358 eGFP-delta133p53alpha fluorescence, 24 h; activation: hits give high values; also: nearly all actives have a fitted effect of over 75% in size;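 as to activation: series mostly up to about 56 µM; 0% = DMSO vehicle and 100% = reference activator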
Sequence (P04637 whole entry, looked up): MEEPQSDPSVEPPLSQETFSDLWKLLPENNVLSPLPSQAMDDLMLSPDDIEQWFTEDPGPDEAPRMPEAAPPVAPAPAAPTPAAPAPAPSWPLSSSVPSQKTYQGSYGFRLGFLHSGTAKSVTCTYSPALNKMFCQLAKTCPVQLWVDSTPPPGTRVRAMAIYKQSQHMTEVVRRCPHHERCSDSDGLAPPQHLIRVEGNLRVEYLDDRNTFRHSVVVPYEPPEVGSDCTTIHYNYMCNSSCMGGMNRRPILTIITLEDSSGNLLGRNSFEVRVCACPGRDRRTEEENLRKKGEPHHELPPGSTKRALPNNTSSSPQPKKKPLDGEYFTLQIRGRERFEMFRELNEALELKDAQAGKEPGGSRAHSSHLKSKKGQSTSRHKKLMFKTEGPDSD
Procedure, shortened: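 NCI-H358 cells pre-induced 24 h with 10 ng/ml doxycycline to express N-terminal eGFP-delta133p53alpha, then dosed 24 h at 37C without doxycycline; fixed, Hoechst-stained, GFP intensity by laser scanning cytometry, normalized to DMSO (0%) and 57.5 uM 5-azacytidine (100%).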
Potency is read from the fitted curve at half-maximal effect.

| Compound | activation | Potency |
| --- | --- | --- |
| CCOP(=O)(NC(C)C)Oc1ccc(SC)c(C)c1 (stereo not given) | 10.7% (inactive) |  |
| CCC(=O)C(CCN(C)C)(c1ccccc1)c1ccccc1 |  | 13.8 µM (active) |
| CC1COC2(c3ccccc3Cl)c3cc(Cl)ccc3NC(=O)CN12 (stereo not given) | 28.5% (inactive) |  |
| COc1ccc(C(c2ccc(OC)cc2)C(Cl)(Cl)Cl)cc1 | -10.7% (inactive) |  |
| CN1C(=O)CN=C(c2ccccc2)c2cc(Cl)ccc21 | -7.34% (inactive) |  |
| O=C(O)COc1ccccc1 | -28.8% (inactive) |  |
| CCC(=O)O[C@H]1CC[C@H]2[C@@H]3CCC4=CC(=O)CC[C@]4(C)[C@H]3CC[C@]12C | -0.565% (inactive) |  |
| COP(=S)(OC)Oc1ccc(S(N)(=O)=O)cc1 | -28.8% (inactive) |  |
| CCN(C(C)=O)c1cccc(-c2ccnc3c(C#N)cnn23)c1 | -16.4% (inactive) |  |
| CC1(C)C(C=C(Cl)Cl)C1C(=O)OC(C#N)c1cccc(Oc2ccccc2)c1 (stereo not given) | -23.2% (inactive) |  |
| Nc1ccccc1 | -8.47% (inactive) |  |
| C=C1C[C@H]2[C@H]3CCC(=O)[C@@]3(C)CC[C@@H]2[C@@]2(C)C=CC(=O)C=C12 | 3.97% (inactive) |  |
| C[C@@]12OC(=O)[C@]1([C@@H](O)[C@@H]1C=CCCC1)NC(=O)[C@H]2CCCl |  | 2.73 µM (active) |
| CC[n+]1c(-c2ccccc2)c2cc(N)ccc2c2ccc(N)cc21 |  | 19.5 µM (active) |
| CCN(Cc1ccc(Cl)nc1)/C(=C/[N+](=O)[O-])NC | -24.3% (inactive) |  |
| COc1ccc2c(c1)[C@]13CCCCC1C(C2)N(C)CC3 (stereo not given in full) | 8.01% (inactive) |  |
| CCC1(c2ccccc2)CCC(=O)NC1=O (stereo not given) | 4.18% (inactive) |  |
| CC(C)(C)NCC(O)c1cc(Cl)c(N)c(C(F)(F)F)c1 (stereo not given) | -6.21% (inactive) |  |
| C=CCN1CC[C@]23CCCC[C@H]2[C@H]1Cc1ccc(O)cc13 | -6.69% (inactive) |  |
| COP(=S)(OC)Oc1ccc(S(=O)(=O)N(C)C)cc1 | 5.86% (inactive) |  |

| Compound | activation | Potency |
| --- | --- | --- |
| OC(O)C(Cl)(Cl)Cl | -29.9% (inactive) |  |
| C#CCOC(C(=O)OCCN(C)C)(c1ccccc1)c1ccccc1 | -6.21% (inactive) |  |
| O=C1c2ccccc2C(=O)c2ccccc21 | 0% (inactive) |  |
| CC1OC(C)OC(C)O1 (stereo not given) | 6.21% (inactive) |  |
| C[C@](O)(CS(=O)(=O)c1ccc(F)cc1)C(=O)Nc1ccc(C#N)c(C(F)(F)F)c1 | -4.55% (inactive) |  |
| CN1CC[C@]23c4c5ccc(O)c4O[C@H]2[C@@H](O)CC[C@H]3[C@H]1C5 | 14.1% (inactive) |  |
| C[C@]12CC[C@@H]3c4ccc(OC(=O)N(CCCl)CCCl)cc4CC[C@H]3[C@@H]1CC[C@@H]2O | 11.9% (inactive) |  |
| C[C@H](N)[C@H](O)c1ccc(O)c(O)c1 | -36.8% (inactive) |  |
| COc1cc(OC)c(OC)cc1C=O | 5.76% (inactive) |  |
| c1ccc2c(c1)Nc1ccccc1S2 | 13% (inactive) and 14.2% (inactive) |  |
| CO[C@H]1CCC(O[C@H]2C[C@H]([C@]3(C)CC[C@]4(C[C@H](O)[C@@H](C)[C@@H]([C@@H](C)C=C(C)C(=O)[C@H](C)C[C@H](C)C(=O)O)O4)O3)O[C@]3(O[C@@H]([C@H]4O[C@@](O)(CO)[C@H](C)C[C@H]4C)C[C@H]3C)[C@H]2C)O[C@H]1C (stereo not given in full) | 20.4% (inactive) |  |
| O=C1CCC[C@@H]2[C@H]3CCCN4CCC[C@@H](CN12)[C@@H]34 | 30.7% (inactive) |  |
| Nc1ccc([As](=O)(O)O)cc1 | -5.02% (inactive) |  |
| CCOC(=O)c1cncn1[C@H](C)c1ccccc1 | -12.5% (inactive) |  |
| Cc1nc(-c2ccc(-c3ccc(C(=O)N4CCc5cc6c(cc54)C4(CCN(C)CC4)CO6)cc3)c(C)c2)no1 | -21.1% (inactive) |  |
| O=[N+]([O-])c1ncc[nH]1 | 15.2% (inactive) |  |
| CCCN1CCO[C@@H]2c3cc(O)ccc3OC[C@@H]21 | 15.2% (inactive) |  |
| O=C1c2ccccc2C(=O)C1C(=O)C(c1ccccc1)c1ccccc1 | 24.3% (inactive) |  |
| O=c1c(C2CC(c3ccc(-c4ccc(Br)cc4)cc3)Cc3ccccc32)c(O)sc2ccccc12 (stereo not given) | -13% (inactive) |  |
| Clc1ccc(CCC(Cn2ccnc2)Sc2c(Cl)cccc2Cl)cc1 (stereo not given) | 18.6% (inactive) and -21.6% (inactive) |  |
